In PubChem BioAssay (NCATS) one finds Potency, max response and outcome data, which are given here for 15 compounds.

Where “and” joins values, the source holds several entries; their conditions need not be identical. Equal entries are not always repeated. Results filed as inconclusive are left out. The source holds several records for some structures; these can differ, active in one and inactive in another. Unmarked numbers belong to inactive results. Calls of active or inactive are those of the source. The call rests on the fitted dose curve; in most records, active means well fitted inhibition curve with a large enough effect; inconclusive means small, poorly fitted or top-dose-only effect; inactive means flat fitted curve, though single readings scatter.

One assay deals with PC49. Nature of the assay: qHTS profiling for inhibitors of Plasmodium falciparum proliferation (AID 504749). The settings on record: P. falciparum in erythrocytes, SYBR Green DNA, 72 h; series mostly up to 28.7 µM. The method, boiled down:
(§1)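 Readout was DNA-dye fluorescence from lysed cultures, ex 485/em 535 nm. Parasitized red cells had grown 72 h with compound; data scaled between 0.29 uM artemisinin and DMSO wells and corrected using vehicle-only plates.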

The test system of a further assay is TAB109. The description is as above. Particulars: P. falciparum in erythrocytes, SYBR Green DNA, 72 h; series mostly up to 28.7 µM. A digest of the protocol:
as §1

The test system of a further assay is TAB113. The assay is described as above. Particulars: P. falciparum in erythrocytes, SYBR Green DNA, 72 h; series mostly up to 28.7 µM. The method, boiled down:
as §1

In the next assay the test system is CRL-7250. Nature of the assay: Cytotoxic Profiling of Annotated Libraries Using Quantitative High-Throughput Screening (AID 1296008). On max response: on the % scale 0 is the no-effect control and ±100 the full control effect. The settings on record: Five cell lines viability, CellTiter-Glo ATP luminescence, 48-72 h; max response: active compounds read low. The method, boiled down: (§2)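 Cells exposed to compounds for 48 or 72 hr at 37 degrees Celsius. Viability read as ATP-coupled luminescence with CellTiter-Glo after 10 min at room temperature.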
(Cellular ATP, detected with luciferase, serves as a proxy for viable cell number.)

In a further assay the test system is HEK293. The description is as above. Particulars: Five cell lines viability, CellTiter-Glo ATP luminescence, 48-72 h; max response: active compounds read low. The method, boiled down:
as §2

The test system of another assay is HaCat. The description is as above. Particulars: Five cell lines viability, CellTiter-Glo ATP luminescence, 48-72 h; max response: active compounds read low. The method, boiled down: as §2
The subject of another assay is PC26. Nature of the assay: qHTS profiling for inhibitors of Plasmodium falciparum proliferation (AID 504749). The settings on record: P. falciparum in erythrocytes, SYBR Green DNA, 72 h; series mostly up to 28.7 µM. A digest of the protocol: as §1
The subject of a further assay is SC27B. The description is as above. Particulars: P. falciparum in erythrocytes, SYBR Green DNA, 72 h; series mostly up to 28.7 µM. The method, boiled down: as §1
Another assay has as its system TAB165. Described as above. The settings on record: P. falciparum in erythrocytes, SYBR Green DNA, 72 h; series mostly up to 28.7 µM. A digest of the protocol: as §1
The subject of a further assay is W2. The assay is described as above. The settings on record: P. falciparum in erythrocytes, SYBR Green DNA, 72 h; series mostly up to 28.7 µM. The method, boiled down:
as §1
Further: nearly all actives have a fitted effect of over 60% in size.
Potency means the concentration at half of the fitted maximal effect.

With `CC1=C(C)C(=O)C(C(CCCCCC(=O)O)c2ccccc2)=C(C)C1=O` (stereo not drawn), the Potency result in the assay with PC49, in the assay with TAB109 and in the assay with TAB113 was “inactive” each time. In the assay on CRL-7250, the Potency was 5.31 µM (active). The max response with CRL-7250 is 0.243%; in the assay on HEK293 it was -12.9%; in the assay on HaCat, -5.06%. Besides, the outcome with HEK293 and in the assay on HaCat was inactive.
Take `COc1ccc2cc([C@H](C)C(=O)O)ccc2c1`: the Potency entry with PC26, in the assay on PC49, in the assay on SC27B, in the assay with TAB109, in the assay on TAB113 and in the assay with TAB165 was “inactive” each time. Besides, the max response was -17% and 0.0913% and -30.7% with CRL-7250; 0.939% with HEK293; -13.6% with HaCat. Also, the outcome with HEK293 and with HaCat was inactive.
Take `COc1cc(C(C)=O)ccc1OCCCN1CCC(c2noc3cc(F)ccc23)CC1`: the max response in the assay with CRL-7250 was -1.04%; in the assay with HEK293 it was -12.6%. Also, the result in the assay on CRL-7250 and in the assay on HaCat was inactive.
On to `Clc1ccc(C(Cn2ccnc2)OCc2ccsc2Cl)c(Cl)c1` (stereo not drawn), for which the Potency with PC26 was 3.38 µM (active); in the assay on PC49, 4.47 µM (active); in the assay on SC27B, 2 µM (active); in the assay on TAB109, 5.01 µM (active); in the assay on TAB113, 4.47 µM (active); with TAB165, 1 µM (active). Also, the Potency with W2 is 1.69 µM (active). The max response in the assay on CRL-7250 is 1.94%; in the assay on HaCat, -18.6% and -23.1%. Also, the compound was called inactive in the assay with CRL-7250.
Turning to `CC(=O)Nc1ccc(O)cc1`, the max response with CRL-7250 was -5.95%; in the assay with HEK293, 1.48%; in the assay on HaCat, -8.57%. The compound was called inactive in the assay with CRL-7250, with HEK293 and with HaCat.
Turning to `CCC1=C(C)CN(C(=O)NCCc2ccc(S(=O)(=O)NC(=O)NC3CCC(C)CC3)cc2)C1=O` (stereo not drawn), the Potency result in the assay on PC26, in the assay with PC49, in the assay on SC27B, in the assay on TAB109, in the assay with TAB113 and with TAB165 was “inactive” in each case. In addition, the Potency entry with W2 is “inactive”. For the same compound, in the assay with CRL-7250, the max response was 0.534% and 4.01%. Also, the compound was classed as inactive in the assay with CRL-7250, with HEK293 and in the assay on HaCat.
On to `O=C(O)CCNC(=O)c1ccc(N=Nc2ccc(O)c(C(=O)O)c2)cc1`, for which the Potency entry with PC26, in the assay with PC49, in the assay on SC27B, in the assay on TAB109, with TAB113 and in the assay with TAB165 was “inactive” each time. The Potency entry in the assay on W2 is “inactive”. In addition, the max response in the assay on CRL-7250 is -3.32%; with HEK293 it was -9.94% and 3.93%; in the assay with HaCat, -13.4%. For the same compound, the result with CRL-7250 and with HaCat was inactive.
On to `Clc1ccc(C(Cn2ccnc2)OCc2c(Cl)cccc2Cl)c(Cl)c1` (stereo not drawn), for which the max response in the assay on CRL-7250 is -2.52%; in the assay with HaCat, 1.49%. Also, the call in the assay with CRL-7250 and with HaCat was inactive. The Potency in the assay with HEK293 was 7.5 µM (active).
For the compound `CN(C)C(=O)COC(=O)Cc1ccc(OC(=O)c2ccc(N=C(N)N)cc2)cc1`, the Potency entry with PC26, in the assay on PC49, in the assay with SC27B, with TAB109, in the assay with TAB113 and with TAB165 was “inactive” throughout. Also, the Potency entry with W2 is “inactive”. Besides, the call in the assay on CRL-7250, in the assay with HEK293 and in the assay with HaCat was inactive. In addition, the max response is 2.71% with HEK293 and 3.28% with HaCat.
As to `COC(=O)N[C@H](C(=O)N[C@@H](Cc1ccccc1)[C@@H](O)CN(Cc1ccc(-c2ccccn2)cc1)NC(=O)[C@@H](NC(=O)OC)C(C)(C)C)C(C)(C)C`, the max response with CRL-7250 is -0.779%; in the assay on HEK293, -5.2%; with HaCat, -5.76%. Further, the call with HEK293 and in the assay with HaCat was inactive.
With `COc1cc2nc(N3CCN(C(=O)C4CCCO4)CC3)nc(N)c2cc1OC` (stereo not drawn), the max response is -10.4% in the assay on CRL-7250; -14.3% and 0.884% with HEK293; 3.43% and -0.464% with HaCat. The call in the assay on CRL-7250 was inactive.
As to `CCN(CCO)CCCC(C)Nc1ccnc2cc(Cl)ccc12` (stereo not drawn), the Potency result with PC26, in the assay on PC49, with SC27B, in the assay on TAB109, in the assay on TAB113 and in the assay with TAB165 was “inactive” throughout. For the same compound, the Potency entry with W2 was “inactive”. Further, the max response with CRL-7250 is -6.76% and 0.809%; with HEK293, 2.34%; in the assay on HaCat, -3.55% and -14.9%. Also, the compound was called inactive in the assay with CRL-7250, in the assay with HEK293 and in the assay with HaCat.
Turning to `CCCS(=O)c1ccc2nc(NC(=O)OC)[nH]c2c1` (stereo not drawn), in the assay on CRL-7250, the Potency is 21.1 µM (active) and the max response was -27.5%. The Potency in the assay on HEK293 was 23.7 µM (active).
In the case of `CN(c1nccc(=O)[nH]1)C1CCN(c2nc3ccccc3n2Cc2ccc(F)cc2)CC1`, the Potency result in the assay with PC49, with SC27B, in the assay on TAB113 and in the assay with TAB165 was “inactive” throughout. The Potency with W2 is 12 µM (active). Further, the max response is -35.3% and -24.5% with CRL-7250; -109% and 0.851% and -12.1% in the assay with HEK293; 0.328% in the assay on HaCat. Also, the compound was called inactive in the assay on CRL-7250 and in the assay with HaCat.
`CS(=O)(=O)OCCCCOS(C)(=O)=O`: the Potency entry in the assay on PC26, in the assay with PC49, with SC27B, with TAB109, in the assay on TAB113 and with TAB165 was “inactive” in each case. Moreover, the Potency entry with W2 was “inactive”. For the same compound, the max response in the assay with CRL-7250 was -2.55%; in the assay with HEK293, -5.94%; with HaCat it was -18.7%. Moreover, the compound was called inactive in the assay on CRL-7250, in the assay with HEK293 and in the assay with HaCat.
